KB-3-1 cytotox – KB-3-1 parental cell cytotoxicity; KB-3-1 viability, CellTiter-Glo ATP luminescence, 72 h; Potency, µM (series often up to 46.1 µM), most hits filed as cytotoxic; 1.4% of 400,000 active; further: on the % scale 0 is the no-effect control and ±100 the full control effect; nearly all actives have a fitted effect of over 60% in size
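Using CellTiter-Glo luminescence, growth of non-resistant KB-3-1 adenocarcinoma cells is assessed 72 h after pin-tool compound addition at 37 °C. Normalized responses across the concentration series yield fitted curves.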
HT1080 IDH1KD tx – toxicity to HT-1080 IDH1 knockdown cells (counter line); HT-1080 IDH1 knockdown viability, ATP luminescence, 48 h; Potency, µM (doses to about 46.1 µM), for the others: at the highest dose activity, negative = toxicity, most hits filed as cytotoxic; 2% of 360,000 active; AID 686971;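 further: 0% = DMSO wells and -100% = cell-free medium wells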
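HT-1080-IDH1KD cells (IDH1 knocked down), 750/well in RPMI with 5% FBS, treated with compound 48 h at 37 degrees C. Viability by CellTiter-Glo luminescence, normalised to DMSO and no-cell wells; concentration-response curves classed.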
KB-V1 cytotox – KB-V1 MDR subline cytotoxicity | Potency, µM (titrated, usually from 46.1 µM), usual class: cytotoxic | KB-V1 MDR cells viability, CellTiter-Glo, 72 h | AID 1347076 | 3.4% of 400,000 active; further: on the % scale 0 is the no-effect control and ±100 the full control effect; nearly all actives have a fitted effect of over 60% in size
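Cytotoxicity via CellTiter-Glo luminescence after 72 h compound exposure at 37 degrees C. Cells: drug-selected KB-V1 line, DMEM phenol-red free plus 10% FBS. Compounds tested at multiple concentrations; normalized data fitted to concentration-effect curves.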
HT1080-NT tox – kills 2HG-producing HT-1080-NT fibrosarcoma cells; HT-1080-NT fibrosarcoma viability, CellTiter-Glo ATP luminescence, 48 h; Potency, µM (doses to about 46.1 µM), for inactives: at the highest dose activity, negative = less viability, most hits filed as cytotoxic; 1.6% of 360,000 active; AID 686970;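 further: NT is the 2HG producing partner of a matched IDH1 knockdown line; 0% = DMSO-treated cells and -100% = media-only wells without cells; nearly all actives have a fitted effect of over 55% in size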
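HT-1080-NT; 750 cells/well; 5% FBS RPMI; 48 h compound, 37 degrees C; CellTiter-Glo luminescence; curve fitting and curve-class assignment.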
MCF10A rereplic – induces DNA re-replication in MCF 10a normal breast cells | 2.9% of 350,000 active | MCF 10A DNA re-replication, Hoechst nuclear intensity, 48 h | Potency, µM (top dose mostly 46.1 µM), without a hit: at the highest dose activity, positive = re-replication, actives largely listed as activators; further: % of control where 0% means no effect; nearly all actives have a fitted effect of over 50% in size
SW480 rerep – inducers of DNA re-replication in SW480 colon cancer cells; 1.8% of 340,000 active; AID 624297; Potency, µM (doses to about 46.1 µM), inactives show at the top dose re-replication activation, hits mostly activators; SW480 DNA re-replication, Hoechst DNA content imaging, 48 h; further: % of control where 0% means no effect; nearly all actives have a fitted effect of over 55% in size
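Treated cells incubate 48 hr (37 C, 5% CO2), are stained 40 min with Hoechst, and nuclear fluorescence is enumerated; a rise in nuclei with high DNA signal marks re-replication.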
The depositor's hits bear a star; i = inactive; ? = inconclusive; / = no result given; [ ] = another dose, or the depositor's remark. Hits are enriched below; roughly 8% of the tested compounds scored in any of these assays. The call rests on the fitted dose curve; in most records, active means well fitted curve in the direction sought with a large enough effect; inconclusive means small, poorly fitted or top-dose-only effect, or another doubt; inactive means no such curve, though single readings can be large; an effect the other way counts as inactive or inconclusive. Potency means the concentration at half of the fitted maximal effect.

SMILES	KB-3-1 cytotox	HT1080 IDH1KD tx	KB-V1 cytotox	HT1080-NT tox	MCF10A rereplic	SW480 rerep
CCCn1c(N)c(C(=O)COC(=O)CCS(=O)(=O)c2ccc(C)cc2)c(=O)[nH]c1=O	i	11%	i	1%	3%	1%
O=S(=O)(NCC(Nc1ccccc1)c1ccccc1)c1ccc(Cl)cc1 (configuration not stated)	i	-11%	21µM*	-16%	?	?
Cn1nccc1C(=O)c1ccc(Cl)cc1	i	11%	i	1%	-15%	-14%
O=C(CN1CCN(S(=O)(=O)c2ccccc2[N+](=O)[O-])CC1)Nc1ccc(N2CCOCC2)cc1	i	-2%	?	7%	2%	-22%
CCN1C(=O)/C(=C\N2CCN(c3ccc(F)cc3)CC2)SC1=S	i	-3%	2.6µM*	10%	1%	-4%
CCOC(=O)N1CCC(=NNc2nc3ccccc3s2)CC1	i	-2%	i	-9%	?	?
Cc1nc(N)sc1-c1csc(Nc2ccc(Cl)cn2)n1	i	?	18µM*	?	?	1%
CC(=O)N1Cc2cc(C(=O)NCC(F)(F)F)nc(-c3cccc(-c4cc5ccccc5o4)c3)c2[C@@H]1CCO	?	9%	23µM*	6%	/	/
CCOC(=O)CC1(C)N(S(=O)(=O)c2ccc(C)cc2)c2ccccc2N1S(=O)(=O)c1ccc(C)cc1	i	20%	?	19%	/	/
COc1cccc(-c2cnc3c(NC=O)cc(-c4ccccc4)cn23)c1	5.2µM*	2.6µM*	7.3µM*	5.8µM*	/	/
CCOc1ccc(NC(=O)c2sc3nc(N4CCOCC4)c4c(c3c2N)CC(C)(C)OC4)cc1	7.3µM*	-4%	i	-4%	9%	7%
O=C1NC(c2ccccc2Cl)Nc2ccccc21 (configuration not stated)	?	?	?	?	?	16µM*
COC(=O)C1CC23C=CCN4CCC5(c6ccccc6NC15C2C)C43 (configuration not stated)	1µM*	0.73µM*	?	0.58µM*	?	0.92µM*
COc1ccc(-c2cc(=O)c3ccccc3o2)cc1	i	-10%	i	-12%	1%	-6%
COC1CCN(Cc2cn(Cc3ccccc3)nc2-c2cc3ccccc3o2)CC1	?	26µM*	?	?	2%	?
CCNC(=O)C(=O)Nc1ccc2c(c1)N(S(=O)(=O)c1cccs1)CCC2	i	-14%	?	0%	29%	?
CCN(CC)S(=O)(=O)c1ccc(F)c(C(=O)NCCCN2CCOCC2)c1	i	1%	i	1%	-6%	-5%
Cn1cccc1-c1cc(C(=O)N/N=C/c2ccccc2Cl)[nH]n1	i	22%	i	29%	2%	-3%
COc1ccc(-c2nnc(SCC(=O)N(Cc3ccccc3)C(C)(C)C)o2)cc1OC	?	-21%	9.2µM*	-19%	?	-16%
COc1ccc(C(=O)Nc2ccc3c(c2)CCCN3C(=O)c2cccs2)c(OC)c1	?	-16%	?	-13%	13%	-12%
CCCCNC(=O)Cn1cnc([N+](=O)[O-])n1	i	-6%	?	-6%	1%	7.3µM*
c1ccc(N2CCN(c3nc4cc5c(cc4s3)OCCO5)CC2)cc1	?	2%	2.6µM*	6%	0%	-4%
CC(=O)Nc1ccc(S(=O)(=O)NCCOc2ccc(Cl)cc2C)cc1	8.2µM*	-15%	i	-26%	-12%	5%
CCOc1ccc(N=C2SCCCN2C(=O)c2c(CC)noc2C)cc1	/	7%	/	5%	3%	-4%
CCC(=O)Nc1c(OC(=O)CC)ccc2c(C)cc(=O)oc12	i	-2%	i	0%	-2%	?
SMILES	KB-3-1 cytotox	HT1080 IDH1KD tx	KB-V1 cytotox	HT1080-NT tox	MCF10A rereplic	SW480 rerep
Cc1ccccc1/C=C1\Sc2ccc(C(=O)N3CCN(c4ccccn4)CC3)cc2N(C)C1=O	i	-15%	?	0%	23µM*	3%
CCOc1ccc(NC(=O)c2cnn(-c3ccc(C)c(Cl)c3)c2C2CCNCC2)cc1	i	/	?	/	/	/
O=C1CCCC2=C1C(c1ccc(O)c(O)c1)Nc1ccc3ccccc3c12 (configuration not stated)	i	?	?	?	21%	26%
COC(=O)C1=CN(c2ccccc2OC)C(N)=C(C#N)C1c1cccc([N+](=O)[O-])c1 (configuration not stated)	4.6µM*	1.8µM*	4.1µM*	2.3µM*	/	/
Cc1ccc(C(C)C)c(OCc2nn(CC(=O)c3ccc(OC(F)F)cc3)c3[n+]2CCCCC3)c1	?	18µM*	i	15µM*	47%	-6%
O=C(Nc1ncccc1O)c1ccc(Cl)c(S(=O)(=O)N2CCCCCC2)c1	i	-12%	i	1%	?	-4%
O=[N+]([O-])c1ccc(O)c(/C=N/Nc2nn[nH]n2)c1	i	-8%	i	-1%	?	-11%
Cc1ccnc(Nc2nc(-c3sc(C)nc3C)cs2)c1	?	?	?	?	23µM*	?
Cc1ccc(NS(=O)(=O)c2ccc(Cl)c(C(=O)Nc3ccccc3-c3nc4ccccc4[nH]3)c2)cc1C	?	8.2µM*	7.3µM*	6.5µM*	5.2µM*	8.2µM*
CCCCCCCCCC(=O)NNC(=O)c1c(O)c2ccccc2n(CC)c1=O	?	-16%	?	-1%	6%	-2%
NC(=O)c1cc([N+](=O)[O-])ccc1N1CCCCC1	i	1%	i	10%	15%	-2%
COc1ccc(S(=O)(=O)N2CCN(C(=O)c3oc4ccccc4c3C)CC2)cc1	i	0%	?	3%	?	-1%
NC(=S)N/N=C/c1ccccc1OCCSc1ccc(Cl)cc1	?	?	?	?	21µM*	?
Cc1ccc(C(C)NC(=O)c2ccncc2)cc1C (configuration not stated)	i	-1%	i	-4%	1%	-4%
NC(=O)N(CCC(=O)O)c1ccccc1	i	15%	i	17%	2%	0%
CN(C)/C=C/C(=O)c1ccc(-n2cccc2)cc1	i	0%	?	-5%	?	-19%
Cc1nc(N)nc(C)c1Cc1ccccc1	i	-1%	i	-2%	-5%	-5%[9.22 µM]
O=C(N/N=C/c1cc2c(cc1Cl)OCO2)c1cc(-c2ccccc2)n[nH]1	i	2%	i	3%	?	-1%
CC(C)(C)C1CCC(OCC(O)CN2CCN(c3ccccn3)CC2)CC1 (configuration not stated)	?	?	16µM*	?	?	8%
C/C(=N\N=C(/N)SC1CC(=O)N(c2ccccc2)C1=O)c1cccs1 (configuration not stated)	i	19%[9.24 µM]	i	?	2.3µM*	3.7µM*
